Results: the antibiotic and cytotoxicity screens of Wong et al. (2023)
The whole screen tested about 39,000 compounds, of which about 3,300 (8.5%) were called active. For the sample, actives were picked, then their nearest neighbours and some compounds at random.

Test system: HepG2
Assay: cytotoxicity call (relative viability < 0.9)
Settings: 10 µM

SMILES | cytotoxicity call
O=C(C1=C[C@H](c2coc3ccccc3c2=O)C[C@H](OCc2ccc(CO)cc2)O1)N1CCCCCCC1 | inactive
C[C@@H]1O[C@@H](OC[C@H]2O[C@@H](OCCc3ccccc3)[C@H](O)[C@@H](O)[C@@H]2O)[C@H](O)[C@H](O)[C@H]1O | inactive
C[C@H]1CCCCO[C@H](CN(C)Cc2ccc3c(c2)OCO3)[C@@H](C)CN([C@@H](C)CO)C(=O)c2cc(NS(=O)(=O)c3ccc(Cl)cc3)ccc2O1 | inactive
C[C@H](CO)N1C[C@H](C)[C@@H](CN(C)S(=O)(=O)c2ccccc2F)Oc2cc(C#Cc3cccc(F)c3)ccc2S1(=O)=O | inactive
COc1ccc2c(c1)OCC(=Cc1ccc(OC)c(O)c1)C2=O | active
C[C@@H]1CCCCO[C@H](CN(C)CC2CCCCC2)[C@H](C)CN([C@H](C)CO)C(=O)c2cc(NC(=O)Nc3ccc(F)cc3)ccc2O1 | active
NS(=O)(=O)c1ccccc1 | inactive
C[C@@H]1CN([C@H](C)CO)C(=O)c2cc(NC(=O)Nc3ccccc3)ccc2O[C@@H]1CN(C)Cc1ccc(C(=O)Nc2ccccc2N)cc1 | inactive
Cc1cccc(CN2CCN(C(c3ccccc3)c3ccc(Cl)cc3)CC2)c1.Cl.Cl (stereo unspecified) | inactive
C[C@@H]1CN([C@H](C)CO)C(=O)Cc2cc(NC(=O)NC3CCCCC3)ccc2O[C@@H]1CN(C)Cc1ccc(C(=O)Nc2ccccc2N)cc1 | active
Cc1noc(C)c1NC(=O)Nc1ccc2c(c1)C(=O)N([C@@H](C)CO)C[C@H](C)[C@@H](CN(C)C(=O)Nc1ccccc1)OCCCC[C@H](C)O2 | inactive
COc1ccc(C#Cc2ccc3c(c2)O[C@H](CN(C)C(=O)CN2CCOCC2)[C@@H](C)CN([C@H](C)CO)S3(=O)=O)cc1 | inactive
C[C@@H]1CN([C@@H](C)CO)S(=O)(=O)c2ccc(C#Cc3ccncc3)cc2O[C@@H]1CN(C)C(=O)C1CCCCC1 | active
O=C(C[C@@H]1C=C[C@H](NC(=O)c2cnccn2)[C@@H](CO)O1)NCc1ccccc1F | inactive
C[C@H](CO)N1C[C@H](C)[C@@H](CN(C)S(=O)(=O)c2ccc(F)cc2)OCCCC[C@H](C)Oc2ccc(NS(=O)(=O)c3ccc(Cl)cc3)cc2C1=O | inactive
COc1ccc(S(=O)(=O)N(C)C[C@@H]2Oc3ccc(NC(=O)Cn4cnnn4)cc3C(=O)N([C@H](C)CO)C[C@@H]2C)cc1 | inactive
Cc1ccc(N(c2ccc(C)cc2)c2cccnc2)cc1 | inactive
Cc1noc(C)c1NC(=O)Nc1ccc2c(c1)C(=O)N([C@@H](C)CO)C[C@@H](C)[C@@H](CN(C)C(=O)Nc1ccc(C(F)(F)F)cc1)OCCCC[C@@H](C)O2 | inactive
C[C@H]1CN([C@@H](C)CO)C(=O)c2cc(NC(=O)Cc3ccccc3)ccc2O[C@H]1CN(C)S(=O)(=O)c1cccs1 | inactive
O=C(CN1CCOCC1)NCC[C@@H]1CC[C@H](NC(=O)Nc2ccccc2)[C@@H](CO)O1 | inactive
COc1ccc(CN(C)C[C@@H]2OCCCC[C@H](C)Oc3ccc(NC(=O)Nc4c(C)noc4C)cc3C(=O)N([C@H](C)CO)C[C@H]2C)cc1 | inactive
CCC(=O)N[C@H]1CC[C@@H](CC(=O)OC)O[C@@H]1CO | inactive
COc1ccc(NC(=O)N(C)C[C@@H]2OCCCC[C@H](C)Oc3ccc(NC(=O)Nc4ccc5c(c4)OCO5)cc3C(=O)N([C@@H](C)CO)C[C@H]2C)cc1 | inactive
C[C@@H]1CCCCO[C@H](CN(C)S(=O)(=O)c2ccc(Cl)cc2)[C@@H](C)CN([C@H](C)CO)C(=O)c2cc(NC(=O)CCC(F)(F)F)ccc2O1 | inactive

SMILES | cytotoxicity call
C[C@@H]1CN([C@@H](C)CO)C(=O)c2cccc(NC(=O)Nc3ccc(C(F)(F)F)cc3)c2O[C@H]1CN(C)C(=O)Nc1ccc2c(c1)OCO2 | inactive
Nc1ncnc2c1ncn2[C@H]1O[C@@H](COP(=O)(O)OP(=O)(O)OP(=O)(O)O)[C@@H](O)[C@@H]1O | inactive
Nc1ncnc2c1ncn2[C@H]1C[C@H](O)[C@@H](CO)O1 | inactive
C[C@H]1CCCCO[C@@H](CN(C)S(=O)(=O)c2cccs2)[C@@H](C)CN([C@@H](C)CO)C(=O)c2cc(NS(=O)(=O)c3ccc(Cl)cc3)ccc2O1 | inactive
C[C@@H]1CCCCO[C@H](CN(C)C(=O)C2CCCCC2)[C@@H](C)CN([C@H](C)CO)C(=O)c2cc(NC(=O)c3ccccc3)ccc2O1 | inactive
C[C@H](CO)N1C[C@H](C)[C@@H](CN(C)Cc2ccc(C(=O)Nc3ccccc3N)cc2)Oc2ccc(NC(=O)Nc3cccc4ccccc34)cc2C1=O | inactive
C[C@@H]1CN([C@H](C)CO)C(=O)c2cc(NC(=O)Nc3ccccc3)ccc2O[C@@H](C)CCCCO[C@H]1CN(C)C(=O)NC1CCCCC1 | active
C[C@H](CO)N1C[C@H](C)[C@@H](CN(C)C(=O)Nc2cccc3ccccc23)Oc2ccc(NS(=O)(=O)c3cccs3)cc2CC1=O | inactive
C[C@H](CO)N1C[C@H](C)[C@H](CN(C)S(=O)(=O)c2ccccc2)Oc2c(NC(=O)c3ccncc3)cccc2C1=O | inactive
O=C(N[C@H](c1ccc2ccccc2n1)c1cccs1)C1CCN(Cc2cccc(C(F)(F)F)c2)CC1 | inactive
C[C@H]1CCCCO[C@@H](CN(C)CC2CCCCC2)[C@@H](C)CN([C@@H](C)CO)C(=O)c2cc(NC(=O)Nc3ccc(F)cc3)ccc2O1 | active
CN1CCN(C(=O)C[C@@H]2CC[C@H]3[C@@H](COC[C@@H](O)CN3C(=O)C3CCOCC3)O2)CC1 | inactive
COc1ccsc1C(N)=O | inactive
C[C@@H]1CN([C@@H](C)CO)C(=O)c2cc(NC(=O)Cc3ccccc3)ccc2O[C@H]1CN(C)Cc1ccc(-c2ccccc2)cc1 | active
O=C(C[C@@H]1C=C[C@H](NS(=O)(=O)c2ccccc2F)[C@@H](CO)O1)NCCCN1CCOCC1 | inactive
CC(C)NC(=O)Nc1ccc2c(c1)C(=O)N([C@@H](C)CO)C[C@H](C)[C@@H](CN(C)S(C)(=O)=O)OCCCC[C@H](C)O2 | inactive
O=C(CCCN1CCC(O)(c2ccc(Br)cc2)CC1)c1ccc(F)cc1 | active
CC(C)(C)OC(=O)C[C@H]1C/C=C/CC[C@H](Cc2ccc(F)cc2)C(=O)O[C@H](c2ccccc2)CNC1=O | inactive
COc1cc(OC)c(S(=O)(=O)N(C)Cc2ccccc2)cc1S(=O)(=O)N(C)Cc1ccccc1 | inactive
COc1ccc([C@@H](NC(=O)C2CCN(CCOc3ccc(Cl)cc3Cl)CC2)c2ccco2)cc1 | inactive
[N-]=[N+]=NCCOCCNC(=O)CCCOc1ccc(CS(=O)c2nnc(-c3ccc(F)cc3)o2)nc1 (stereo unspecified) | active
c1ccc2cc3nc4c(ccc5ccccc54)nc3cc2c1 | inactive
C[C@@H]1CN([C@@H](C)CO)C(=O)Cc2cc(NC(=O)Cc3cn(C)c4ccccc34)ccc2O[C@H]1CN(C)Cc1ccc(C(F)(F)F)cc1 | active
